Among all 39,000 compounds or so, about 3,300 (8.5%) were called active. Shown is part of a subset that was picked to be rich in actives.

The values that follow come from the antibiotic and cytotoxicity screens of Wong et al. (2023).

The test deals with HepG2. Put plainly: cytotoxicity call (relative viability < 0.9). The conditions noted are these: 10 µM.
As for `C[C@@H]1OC2=C(Cl)C(=O)N3CCC[C@H]3C[C@@]21O`, the cytotoxicity call was “inactive”. As to `COc1ccc(NC(=O)Nc2ccc3c(c2)CC(=O)N([C@H](C)CO)C[C@H](C)[C@H](CN(C)Cc2ccc(Oc4ccccc4)cc2)O3)cc1`, the cytotoxicity call was “active”. On to `O=C(O)Cc1ccc(O)c(O)c1`, for which the cytotoxicity call is “inactive”.

Take `C[C@@H]1CN([C@@H](C)CO)C(=O)c2cccc(NC(=O)Nc3ccc4c(c3)OCO4)c2O[C@H]1CN(C)Cc1ccc(Cl)c(Cl)c1`: the cytotoxicity call was “inactive”. As to `Cl.O=C(Nc1ccccc1)OCC(CN1CCCCC1)OC(=O)Nc1ccccc1` (stereo not drawn), the cytotoxicity call is “active”. For the molecule `C[C@@H]1CN([C@@H](C)CO)C(=O)c2cc(NS(=O)(=O)c3ccccc3)ccc2O[C@@H](C)CCCCO[C@@H]1CN(C)S(=O)(=O)c1ccc(Cl)cc1`, the cytotoxicity call is “inactive”. Take `COc1ccccc1C#Cc1ccc2c(c1)O[C@H](CN(C)Cc1ccncc1)[C@@H](C)CN([C@H](C)CO)S2(=O)=O`: the cytotoxicity call was “inactive”. In the case of `COc1ccc(NC(=O)N2C[C@@H](O)COC[C@H]3O[C@H](CC(=O)NC4Cc5ccccc5C4)CC[C@@H]32)cc1`, the cytotoxicity call is “inactive”. In the case of `C[C@H]1CN([C@@H](C)CO)C(=O)c2cc(NC(=O)CCC(F)(F)F)ccc2O[C@H]1CN(C)Cc1ccc(C(F)(F)F)cc1` it was “inactive”; in that of `C[C@@H]1CN([C@@H](C)CO)C(=O)c2cc(-c3ccc(C(=O)N(C)C)cc3)cnc2O[C@@H]1CN(C)C(=O)CN(C)C`, “inactive”; in that of `C[C@@H]1CCCCO[C@@H](CN(C)CC2CC2)[C@H](C)CN([C@H](C)CO)C(=O)c2cc(NC(=O)CCC(F)(F)F)ccc2O1`, “inactive”. In the case of `C[C@H](CO)N1C[C@H](C)[C@H](CN(C)C(=O)CN(C)C)Oc2cc(C#Cc3ccccc3)ccc2S1(=O)=O`, the cytotoxicity call was “inactive”. To `Cc1ccc(S(=O)(=O)N2CCO[C@@H]2CNC(=O)C(=O)NCc2ccccn2)cc1` belongs “inactive”; to `C[C@H](CO)N1C[C@H](C)[C@H](CN(C)Cc2ccc3c(c2)OCO3)OCCCC[C@H](C)Oc2ccc(NC(=O)Nc3ccccc3)cc2C1=O`, “active”; to `COc1ccc(CN(C)C[C@H]2OCCCC[C@@H](C)Oc3ccc(NC(=O)Nc4ccccc4)cc3C(=O)N([C@H](C)CO)C[C@H]2C)cc1`, “active”. As for `C[C@H](CO)N1C[C@H](C)[C@H](CN(C)C(=O)NC2CCCCC2)OCc2ccccc2-c2c(n(C)c3ccccc23)C1=O`, the cytotoxicity call was “active”. For `O=C1c2ccccc2[C@@]2(Cc3ccccc3N(C3CC3)C2=O)[C@H](c2ccc(CO)cc2)N1Cc1ccccc1Cl`, the cytotoxicity call is “inactive”.

`C[C@@H]1CN([C@@H](C)CO)S(=O)(=O)c2ccc(-c3ccc(F)cc3)cc2O[C@H]1CN(C)S(C)(=O)=O`: the cytotoxicity call is “inactive”. To `COc1ccc(S(=O)(=O)N(C)C[C@@H]2Oc3ccc(NC(=O)C4CC4)cc3C(=O)N([C@@H](C)CO)C[C@@H]2C)cc1` belongs “inactive”; to `O=C(c1cn(Cc2cncn2Cc2ccc(Br)cc2)cc1-c1cccc2ccccc12)N1CCOCC1`, “active”. To `COc1ccc(CN(C)C[C@H]2Oc3ccc(NC(=O)CCCN(C)C)cc3C(=O)N([C@H](C)CO)C[C@H]2C)cc1` belongs “inactive”. `C[C@@H]1CCCCO[C@H](CN(C)Cc2ccc(C(=O)O)cc2)[C@H](C)CN([C@@H](C)CO)C(=O)c2cc(NC(=O)Nc3ccc(F)cc3)ccc2O1`: the cytotoxicity call was “inactive”. Take `C[C@@H]1CN([C@H](C)CO)C(=O)c2cc(NC(=O)C3CCCCC3)ccc2O[C@@H](C)CCCCO[C@@H]1CN(C)C(=O)CCC(F)(F)F`: the cytotoxicity call was “inactive”. Regarding `C[C@H]1CN([C@@H](C)CO)C(=O)c2cccc(NC(=O)NC3CCCCC3)c2O[C@H]1CN(C)C(=O)Nc1cccc2ccccc12`, the cytotoxicity call is “inactive”. Take `COc1ccc(S(=O)(=O)N(C)C[C@H]2Oc3ccc(NS(=O)(=O)c4cccs4)cc3C(=O)N([C@H](C)CO)C[C@@H]2C)cc1`: the cytotoxicity call is “inactive”. For the molecule `C[C@@H]1CCCCO[C@H](CN(C)C(=O)Nc2ccc3c(c2)OCO3)[C@H](C)CN([C@@H](C)CO)C(=O)c2cc(NS(=O)(=O)c3cccs3)ccc2O1`, the cytotoxicity call is “inactive”.

In the case of `Cc1noc(C)c1NC(=O)Nc1ccc2c(c1)C(=O)N([C@H](C)CO)C[C@H](C)[C@H](CN(C)C(=O)C1CCCCC1)OCCCC[C@H](C)O2`, the cytotoxicity call was “inactive”.

For `Cc1noc(C)c1S(=O)(=O)Nc1ccc2c(c1)CC(=O)N([C@@H](C)CO)C[C@@H](C)[C@H](CN(C)Cc1ccc3c(c1)OCO3)O2`, the cytotoxicity call is “inactive”.

For `CN1[C@@H]2c3ccc(-c4ccccc4)c(=O)n3C[C@H]1[C@H](CO)[C@H]2C(=O)NCCCN1CCOCC1`, the cytotoxicity call was “inactive”. Take `CO[C@@H]1CN(C)C(=O)c2ccc(NC(=O)Nc3cccc(F)c3)cc2OC[C@@H](C)N(C(=O)Nc2cccc(F)c2)C[C@H]1C`: the cytotoxicity call was “inactive”.

As for `COc1ccc(CN(C)C[C@H]2OCCCC[C@H](C)Oc3ccc(NS(=O)(=O)c4ccc(F)cc4)cc3C(=O)N([C@H](C)CO)C[C@H]2C)cc1`, the cytotoxicity call was “inactive”. For the molecule `Cc1noc(C)c1S(=O)(=O)Nc1ccc2c(c1)C(=O)N([C@H](C)CO)C[C@@H](C)[C@@H](CN(C)Cc1ccc(Cl)c(Cl)c1)OCCCC[C@H](C)O2`, the cytotoxicity call is “active”. As for `Clc1ccc(CSc2nc3ccccc3s2)cc1`, the cytotoxicity call was “inactive”. In the case of `CC(=O)Nc1nnc(S(N)(=O)=O)s1` it was “inactive”; in that of `C[C@@H]1CCCCO[C@@H](CN(C)CC2CCCCC2)[C@H](C)CN([C@H](C)CO)C(=O)c2cc(NS(=O)(=O)c3ccc(F)cc3)ccc2O1`, “inactive”. As to `CCOC(=O)/C=C/C(=O)N1CCC=CC1=O`, the cytotoxicity call is “active”. Regarding `COc1ccccc1CN1C(=O)c2ccccc2[C@@]2(Cc3ccccc3N(C(C)C)C2=O)[C@@H]1c1ccc(CO)cc1`, the cytotoxicity call was “inactive”. `C[C@@H]1CN([C@@H](C)CO)C(=O)c2cc(NC(=O)Cc3ccccc3)ccc2O[C@@H]1CN(C)Cc1ccc(-c2ccccc2)cc1`: the cytotoxicity call is “active”. For the molecule `C[C@H](CO)N1C[C@H](C)[C@H](CN(C)S(=O)(=O)c2cccs2)Oc2ncc(C#Cc3cccc(F)c3)cc2C1=O`, the cytotoxicity call is “inactive”.

`C[C@H]1CCCCO[C@H](CN(C)CC2CC2)[C@@H](C)CN([C@@H](C)CO)C(=O)c2cc(NC(=O)Nc3ccc(C(F)(F)F)cc3)ccc2O1`: the cytotoxicity call is “inactive”. In the case of `Cc1noc(C)c1NC(=O)N(C)C[C@@H]1Oc2ccc(NS(=O)(=O)c3ccccc3)cc2C(=O)N([C@H](C)CO)C[C@@H]1C` it was “inactive”. As for `C[C@@H]1CN([C@@H](C)CO)C(=O)c2cc(C#Cc3ccccc3)cnc2O[C@H]1CN(C)S(=O)(=O)c1ccccc1F`, the cytotoxicity call is “active”. Consider `COc1ccc(NC(=O)Nc2ccc3c(c2)C(=O)N([C@@H](C)CO)C[C@H](C)[C@H](CN(C)C(=O)C2CCCCC2)OCCCC[C@H](C)O3)cc1`, for which the cytotoxicity call was “active”.

Regarding `CC(=O)O[C@@H]1[C@@H](O[C@@H]2O[C@H](CO)[C@@H](O)[C@H](O)[C@H]2O)[C@@H](O)[C@H](OC[C@H]2O[C@@H](Oc3c(-c4ccc(O)c(O)c4)oc4cc(O)cc(O)c4c3=O)[C@H](O)[C@@H](O)[C@H]2O)O[C@H]1C`, the cytotoxicity call is “active”.

With `CC(C)NC(=O)Nc1ccc2c(c1)CC(=O)N([C@@H](C)CO)C[C@H](C)[C@@H](CN(C)S(=O)(=O)c1ccccc1)O2`, the cytotoxicity call is “inactive”.

With `C[C@H]1CN([C@@H](C)CO)C(=O)Cc2cc(NC(=O)Nc3ccc(C(F)(F)F)cc3)ccc2O[C@H]1CN(C)Cc1ccccc1`, the cytotoxicity call is “active”. Consider `C[C@@H]1CN([C@H](C)CO)C(=O)c2cc(C3=CCCC3)cnc2O[C@@H]1CN(C)C(=O)Nc1ccc(C(F)(F)F)cc1`, for which the cytotoxicity call was “active”. For `CC(=O)OC1CCC2(C)C(CC(OC(C)=O)C3(C)C2CCC2(C)C(c4ccoc4)OC(=O)C4OC423)C1(C)C` (stereo not drawn) [3beta-ACETOXYDEOXODIHYDROGEDUNIN ], the cytotoxicity call is “inactive”. With `C[C@H]1CN([C@@H](C)CO)S(=O)(=O)c2ccc(C#Cc3cccnc3)cc2O[C@@H]1CN(C)C(=O)Nc1ccc2c(c1)OCO2`, the cytotoxicity call is “inactive”. For the molecule `Cc1ccc(S(=O)(=O)Nc2ccc3c(c2)C(=O)N([C@H](C)CO)C[C@@H](C)[C@H](CN(C)S(=O)(=O)c2ccc(F)cc2)OCCCC[C@@H](C)O3)cc1`, the cytotoxicity call is “inactive”.

For the molecule `Cc1[nH]c2ccccc2c1C(=O)CSc1ccc(Cl)cc1`, the cytotoxicity call is “inactive”. As for `COc1ccc(NC(=O)N(C)C[C@H]2OCCCC[C@H](C)Oc3ccc(NS(=O)(=O)c4cccs4)cc3C(=O)N([C@@H](C)CO)C[C@@H]2C)cc1`, the cytotoxicity call was “inactive”.

Regarding `COc1cccc(NC(=O)N[C@@H]2CC[C@H](CC(=O)N3CCOCC3)O[C@@H]2CO)c1`, the cytotoxicity call is “inactive”. Consider `Cc1cc(C(=O)Nc2cccc3c2O[C@H](CN(C)C(=O)NC(C)C)[C@H](C)CN([C@H](C)CO)C3=O)n(C)n1`, for which the cytotoxicity call is “inactive”. In the case of `Nc1c(O)cccc1C(=O)O` it was “inactive”; in that of `C[C@@H]1CN([C@H](C)CO)C(=O)c2cccc(NS(=O)(=O)c3ccc(F)cc3)c2O[C@@H]1CN(C)Cc1ccc(-c2ccccc2)cc1`, “inactive”.

On to `C[C@@H]1CN([C@@H](C)CO)C(=O)c2cc(NC(=O)Cn3cnnn3)ccc2O[C@@H]1CN(C)C(=O)Nc1ccccc1`, for which the cytotoxicity call was “inactive”. On to `C[C@@H]1CN([C@@H](C)CO)C(=O)Cc2cc(NC(=O)Nc3ccccc3)ccc2O[C@H]1CN(C)C(=O)Nc1ccc(C(F)(F)F)cc1`, for which the cytotoxicity call is “inactive”. In the case of `COc1ccc(S(=O)(=O)N(C)C[C@H]2Oc3ccc(NC(=O)NC(C)C)cc3C(=O)N([C@@H](C)CO)C[C@@H]2C)cc1`, the cytotoxicity call was “inactive”. Take `C[C@@H]1CCCCO[C@@H](CN(C)C(=O)NC2CCCCC2)[C@@H](C)CN([C@@H](C)CO)C(=O)c2cc(NC(=O)Nc3ccc(C(F)(F)F)cc3)ccc2O1`: the cytotoxicity call is “inactive”.
